IEC-6 tox-1 = kills IEC-6 intestinal cells in KLF5 counter-screen. 290,000 tested, 0.78% active. inhibition, % at 5 µM. IEC-6 cytotoxicity, luminescence viability;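 also: 0% = plate median of test compound wells and 100% = cytotoxic reference compound wells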
Ba/F3 V617F tox = loss of viability in JAK2V617F-driven Ba/F3 cells; Ba/F3 EpoR-JAK2V617F viability, ATP luminescence; inhibition, % at 5.6 µM; 220,000 tested, 1.1% active;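 active = inhibition above the campaign mean plus 3 SD over all tested compounds, cut at about 24% in these data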;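 also: cytokine-independent growth of Ba/F3 cells driven by EpoR plus mutant JAK2; 0% = DMSO-treated cells and 100% = JAK inhibitor I control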
aSyn 5UTR inh = MLPCN primary screen, SNCA 5' untranslated region. alpha-synuclein 5'UTR reporter, inhibitor activity. inhibition, % (tested at 7.5 µM). 300,000 tested, 0.82% active. AID 1813; in the data active = inhibition above about 60%; inconclusive = no clear call, values can overlap the other calls;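 also: H4 neuroglioblastoma cells stably carrying SNCA 5'UTR luciferase fusion; 0% = DMSO wells and 100% = positive control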
BaF3 parental = counter-screen for JAK2V617F inhibitors: parental Ba/F3 viability inhibitors; 220,000 tested, 1.1% active; CellTiter-Glo ATP luminescence; inhibition, % at 5.6 µM;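 active = inhibition above a per-campaign cutoff, the mean inhibition of all tested compounds plus 3 SD, cut at about 27% in these data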;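 also: 0% = DMSO wells and 100% = JAK Inhibitor I control wells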
KLF5 inhibitor = suppresses KLF5 promoter-driven expression; 290,000 tested, 0.23% active; inhibition, % at 5 µM; AID 1700; DLD-1 KLF5 promoter-luciferase reporter, luminescence;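 active = inhibition above a per-plate limit of that plate's mean compound inhibition plus 3 SD, cut at about 60% in these data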;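 also: 0% = DMSO wells and 100% = LY294002 at 200 µM; higher means less KLF5 promoter-driven luciferase light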
APP transl inh = APP translation inhibition; inhibition, % at 2 µM; 190,000 tested, 0.82% active; SH-SY5Y APP 5'UTR-luciferase reporter, luminescence;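 active = inhibition above a set limit, derived from the sample mean plus 3 SD, cut at about 45% in these data; inconclusive = one replicate passes the limit while the other fails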
BaF3 tox 2 = counter-screen for JAK2V617F inhibitors: parental Ba/F3 viability inhibitors; shares compounds with Ba/F3 V617F tox; CellTiter-Glo luminescence; cells kept alive by added IL-3; 580 tested, 31% active; inhibition, % at 5.6 µM; AID 1520;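 active = cell growth inhibition above the hit limit set in the earlier mutant JAK2 cell screen, cut at about 27% in these data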;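 also: plate controls were DMSO-treated cells for no effect and JAK Inhibitor I control wells for full effect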
JAK2V617F conf = confirmation: loss of viability in JAK2V617F-dependent Ba/F3 cells; AID 1521; 580 tested, 66% active; shares compounds with Ba/F3 V617F tox; Ba/F3 EpoR-JAK2V617F viability, CellTiter-Glo luminescence; inhibition, % at 5.6 µM;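 active = mean inhibition above the hit cutoff derived in the earlier primary screen, cut at about 25% in these data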;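 also: 0% = DMSO-treated cells and 100% = JAK inhibitor I control wells; higher means lower luminescence from reduced cell ATP and viability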
KLF5 confirm = confirmation of KLF5 inhibitors. shares compounds with KLF5 inhibitor. DLD-1 KLF5 promoter firefly luciferase reporter, luminescence. inhibition, % at 4 µM. 610 tested, 79% active;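 active = inhibition above a set limit taken from the earlier primary screen, cut at about 63% in these data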;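 also: 0% = DMSO wells and 100% = LY294002 at 200 µM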
IEC-6 tox-2 = rat IEC-6 cytotoxicity, KLF5 inhibitor counter-screen | IEC-6 rat intestinal cells, viability luminescence | shares compounds with KLF5 inhibitor | inhibition, % at 4 µM | 610 tested, 56% active | AID 1905; in the data active = inhibition above about 23%;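 also: cells exposed to compounds for 48 hours before viability read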
IEC-6 cytotox cf = confirmation of cytotoxic compounds in rat IEC-6 intestinal epithelial cells; shares compounds with IEC-6 tox-1; IEC-6 rat intestinal epithelial viability, luminescence; inhibition, % at 5 µM; 1,900 tested, 63% active; AID 1907;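 also: 0% = vehicle and 100% = reference cytotoxic drug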
Numbers without * were called inactive; ? = inconclusive; . = no result shown. This is a sample that favours compounds with a hit; in the whole collection about 2.2% have one here. Rule as the data show it, unless noted: active = inhibition above about 22%; inactive = the rest.

SMILES | IEC-6 tox-1 | Ba/F3 V617F tox | aSyn 5UTR inh | BaF3 parental | KLF5 inhibitor | APP transl inh | KLF5 confirm | IEC-6 tox-2 | others
CC(C)C(=O)Nc1ccc(C(=O)NCc2cccnc2)cc1 | 62* | 60* | 6 | 20 | -25 | -21 | . | . | BaF3 tox 2=35*;JAK2V617F conf=99*;IEC-6 cytotox cf=23*
CCn1c(SCC(=O)NC2(C#N)CCCCC2)nc2ccccc2c1=O | . | . | 2 | . | . | . | . | .
O=C(NC(NC(=S)N1CCOCC1)C(Cl)(Cl)Cl)c1ccc(Cl)cc1 (configuration not stated) | 24* | 30* | 66* | -1 | 11 | 10 | . | . | BaF3 tox 2=31*;JAK2V617F conf=60*;IEC-6 cytotox cf=31*
COc1ccccc1OCC(=O)N/N=C/c1c(O)ccc2ccccc12 | 4 | . | ? | . | 67* | . | 58 | -6
CN(C)S(=O)(=O)c1cccc(NC(=S)N/N=C/c2cc(Br)ccc2O)c1 | -2 | 59* | 69* | 26 | 64* | . | 77* | 23* | BaF3 tox 2=95*;JAK2V617F conf=84*
CCCCOc1ccc(C(C)NC(=O)C2CCCN(S(=O)(=O)CCC)C2)cc1 (configuration not stated) | -1 | 0 | 18 | 3 | -6 | -1 | . | .
CCc1ccc(C(=O)Nc2nc3ccccc3[nH]2)cc1 | 14 | . | 88* | . | 84* | . | 72* | 6
O=c1c2cccnc2[nH]c(=S)n1CCCN1CCN(c2ccc(F)cc2)CC1 | 15 | -1 | 26 | 3 | 5 | -1 | . | .
Cc1ccc(S(=O)(=O)NN2C(=O)c3ccccc3NC2c2ccccn2)cc1 (configuration not stated) | 0 | 0 | 1 | 2 | -31 | 17 | . | .
CC1CN(c2ccc([N+](=O)[O-])c(NCCOc3ccccc3)c2)CCN1 (configuration not stated) | 4 | -3 | -38 | 7 | -47 | -16 | . | .
COc1cccc(/C=N/NC(=O)c2[nH]nc3c2CCc2ccccc2-3)c1 | 23* | 29* | -69 | -1 | 27 | . | . | . | BaF3 tox 2=44*;JAK2V617F conf=92*;IEC-6 cytotox cf=43*
C(=N\Nc1nc2ccccc2[nH]1)/c1ccccn1 | 9 | 31* | 112* | 26 | 86* | -72 | 70* | 46* | BaF3 tox 2=24;JAK2V617F conf=36*
O=C(NCc1cccc(Cl)c1)c1cc(COc2ccc3ncccc3c2)on1 | 5 | 2 | 6 | 4 | -5 | 3 | . | .
Oc1cccc2ccc(Nc3ccccn3)nc12 | -3 | 98* | 98* | 76* | 105* | 80* | 102* | 14
C/C(=N/Nc1ccc([N+](=O)[O-])cc1)c1ccc(C)cc1C | 5 | 2 | -89 | 10 | -58 | -17 | . | .
COc1ccc(/C=N/NC(=O)c2cccnc2)cc1COc1ccc([N+](=O)[O-])c(C)c1 | 45* | 25* | 98* | 18 | 57 | . | . | . | BaF3 tox 2=47*;JAK2V617F conf=93*;IEC-6 cytotox cf=43*
O=c1c(Cl)c(Cl)cnn1Cc1nnc(-c2ccc(Cl)cc2)o1 | 35* | 34* | -179 | -8 | -3 | 77* | . | . | BaF3 tox 2=66*;JAK2V617F conf=81*;IEC-6 cytotox cf=17
N#CC1=C2SCC(O)(c3ccccc3)N2C(=O)CC1c1cccs1 (configuration not stated) | 82* | 74* | . | 75* | 72* | 91* | 74* | 62* | IEC-6 cytotox cf=56*
O=C(Nc1nc2ccccc2s1)c1cnccn1 | -1 | -1 | -39 | 4 | -170 | -56 | . | .
O=C(Nc1cccc(/C=C/c2ccccn2)c1)c1cc(Cl)ccn1 | 2 | . | -46 | . | -110 | . | . | .
Cc1cc(F)ccc1NC(=O)c1cc(S(=O)(=O)N2CCOCC2)cn1C | 0 | . | -3 | . | -3 | . | . | .
CCOc1ccccc1C(=O)Nc1ccsc1C(=O)OC | 32* | 54* | 65* | 16 | 12 | 85* | . | . | BaF3 tox 2=58*;JAK2V617F conf=94*;IEC-6 cytotox cf=53*
COCCN(C(=O)CCC(=O)Nc1ccccn1)C(C(=O)NCCC(C)C)c1ccc(C)cc1 (configuration not stated) | -4 | . | 0 | . | -14 | . | . | .
CC(=O)n1cc(N(C(=O)CCl)c2ccc(Cl)cc2)c2ccccc21 | 9 | 98* | 103* | 13 | -24 | . | . | . | BaF3 tox 2=104*;JAK2V617F conf=98*
COc1cc(C(=O)NC2CC(C)(C)NC(C)(C)C2)cc(OC)c1OC | 4 | 2 | 3 | 5 | -30 | 9 | . | .
SMILES | IEC-6 tox-1 | Ba/F3 V617F tox | aSyn 5UTR inh | BaF3 parental | KLF5 inhibitor | APP transl inh | KLF5 confirm | IEC-6 tox-2 | others
CCN(CC)c1ccc2c(cc1=O)[C@@H](NC)CCc1cc(OC)c(OC)c(OC)c1-2 | 85* | . | 107* | . | 70* | . | 92* | 81* | IEC-6 cytotox cf=76*
Cc1nc(N/N=C/c2ccccn2)sc1C | 3 | 19 | . | 14 | 79* | 5 | 78* | 7
COc1ccc2[nH]c3c(C)c4ccncc4c(C)c3c2c1 | 74* | 65* | 109* | 60* | 75* | . | 77* | 59* | IEC-6 cytotox cf=58*
O=C(CSc1nnc(-c2ccccc2)o1)Nc1ccccc1F | 29* | 26* | 74* | 32* | 72* | -108 | -55 | -6 | IEC-6 cytotox cf=-4
CCNC1=C(Cl)C(=O)c2ccccc2C1=O | 19 | -1 | -23 | 2 | -74 | -4 | . | .
CC(NS(=O)(=O)CCNC(=O)c1ccccc1)c1ccccc1 (configuration not stated) | . | . | -11 | . | . | . | . | .
CC(=O)Nc1cccc(NC(=O)CSc2nnnn2-c2ccc3c(c2)OCO3)c1 | -1 | 2 | . | -10 | -5 | . | . | .
O=C1C=CC(=O)N1CCCCCCN1C(=O)C=CC1=O | 24* | 72* | . | -1 | -5 | 95* | . | . | BaF3 tox 2=96*;JAK2V617F conf=80*;IEC-6 cytotox cf=2
O=C(O)C1Cc2ccccc2CN1C(=O)c1ccco1 (configuration not stated) | -2 | . | -15 | . | -11 | . | . | .
COc1cc2c(c(OC)c1OC)-c1ccc(OC)c(=O)cc1[C@@H](NC(C)=O)CC2 | 96* | . | 96* | . | 79* | . | 88* | 81* | IEC-6 cytotox cf=83*
O=C(Nc1ccccc1)C1=C(c2ccccc2)S(=O)(=O)CCS1(=O)=O | 28* | 85* | 16 | 1 | 24 | 87* | . | . | BaF3 tox 2=66*;JAK2V617F conf=100*;IEC-6 cytotox cf=24*
N#CC1=C(N)Oc2cc3ccccc3cc2C1c1cccnc1 (configuration not stated) | 47* | 30* | -16 | 25 | 0 | 7 | . | . | BaF3 tox 2=31*;JAK2V617F conf=48*;IEC-6 cytotox cf=44*
N=c1c2c(-c3ccccc3)c(-c3ccccc3)n(Cc3ccccc3)c2ncn1CCO | 2 | 27* | ? | 4 | 76* | 78* | 57 | 22* | BaF3 tox 2=1;JAK2V617F conf=23
CC(=O)c1ccccc1OCCCN1CCCCC1 | -3 | 3 | -5 | 1 | -10 | 22 | . | .
COc1ccc(C(=O)O/N=C(\N)Cc2ccc([N+](=O)[O-])cc2)c(OC)c1 | 6 | -1 | 5 | -2 | 13 | . | . | .
